In PMC4336329 (PLoS ONE, 2015):
About 14,000 (4.5%) of roughly 310,000 compounds showed an effect of 50% or more. Effects have a minus sign here. The list comes from a sample in which strong results are over-represented; it also holds similar structures and randomly drawn compounds.

Biological target: human ether-à-go-go-related gene (hERG) potassium channel (human, UniProt Q12809)
Test: primary screen, population patch clamp on CHO cells stably expressing hERG; higher = less effect of the substance
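Note: peak tail current of the secondary pulse compared with the same well before compound.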

Chain of human ether-à-go-go-related gene (hERG) potassium channel (Q12809 whole entry, looked up): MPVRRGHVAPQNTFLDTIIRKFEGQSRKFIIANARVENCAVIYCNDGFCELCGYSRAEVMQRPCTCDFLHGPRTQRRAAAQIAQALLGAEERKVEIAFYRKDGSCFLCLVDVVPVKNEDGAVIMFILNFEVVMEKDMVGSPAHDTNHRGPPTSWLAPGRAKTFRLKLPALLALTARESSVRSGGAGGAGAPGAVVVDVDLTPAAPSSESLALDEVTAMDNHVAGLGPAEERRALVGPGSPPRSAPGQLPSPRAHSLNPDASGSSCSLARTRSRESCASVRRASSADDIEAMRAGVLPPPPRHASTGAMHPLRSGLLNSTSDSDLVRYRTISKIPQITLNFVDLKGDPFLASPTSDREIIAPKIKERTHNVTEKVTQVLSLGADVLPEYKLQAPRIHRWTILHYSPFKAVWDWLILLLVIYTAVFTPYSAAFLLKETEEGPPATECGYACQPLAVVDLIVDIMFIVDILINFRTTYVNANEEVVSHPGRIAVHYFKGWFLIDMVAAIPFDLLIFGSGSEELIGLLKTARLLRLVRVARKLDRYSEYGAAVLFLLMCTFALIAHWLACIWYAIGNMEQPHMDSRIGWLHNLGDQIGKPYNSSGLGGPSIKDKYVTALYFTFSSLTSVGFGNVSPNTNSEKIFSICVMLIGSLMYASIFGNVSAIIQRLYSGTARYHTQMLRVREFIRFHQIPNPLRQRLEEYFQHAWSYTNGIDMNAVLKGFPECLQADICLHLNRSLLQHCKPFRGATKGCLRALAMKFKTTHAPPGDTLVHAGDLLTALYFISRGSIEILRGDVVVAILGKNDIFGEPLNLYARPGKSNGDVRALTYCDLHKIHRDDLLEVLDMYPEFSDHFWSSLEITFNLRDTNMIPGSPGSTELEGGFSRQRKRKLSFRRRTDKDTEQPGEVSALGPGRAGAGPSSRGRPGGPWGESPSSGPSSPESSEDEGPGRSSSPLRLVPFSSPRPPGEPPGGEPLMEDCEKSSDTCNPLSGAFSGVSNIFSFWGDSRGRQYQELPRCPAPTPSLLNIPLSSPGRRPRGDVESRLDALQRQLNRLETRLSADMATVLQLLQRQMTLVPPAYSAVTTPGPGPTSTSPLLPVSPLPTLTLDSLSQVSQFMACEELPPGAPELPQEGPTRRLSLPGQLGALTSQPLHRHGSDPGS

Row | Structure (SMILES) | hERG current change (%, negative = inhibition) at 10uM [%]
1 | CN(C)S(=O)(=O)c1cccc(COC(=O)c2ccc(Cl)cc2O)c1 | -7.36
2 | O=c1c2ccccc2nc(/C=C/c2ccc([N+](=O)[O-])o2)n1CCCO | -51.7
3 | CN(C)S(=O)(=O)c1ccc(N2CCCC2)c(C(=O)Nc2cccc(F)c2)c1 | 0.224
4 | N#CCO/N=C(\c1ccccc1)c1ccncc1 | 18.1
5 | COc1ccccc1NC(=O)C(C)OC(=O)Cc1n[nH]c(=O)c2ccccc12 (stereo not drawn) | 9.99
6 | Br.O=C(CN1CCSC1=NCc1ccccc1)c1ccc(Cl)cc1 | -53.9
7 | Cc1cccc(C)c1NS(=O)(=O)c1ccc(NC(=O)c2ccc(Cl)c([N+](=O)[O-])c2)cc1 | 13.9
8 | COc1ccccc1N1CCN(C(=O)c2sc3ncn(CC(=O)N4CCC(C)CC4)c(=O)c3c2C)CC1 | -29.3
9 | c1ccc(CN2CCN(c3nc(-c4ccccc4)nc4ccccc34)CC2)cc1 | 8.72
10 | Cc1ccc(C(=O)N/C(=C/c2ccc(-c3cc(C(F)(F)F)ccc3Cl)o2)C(=O)NCc2cccnc2)cc1 | -1.72
11 | COc1ccc(N2CCN(C(=O)CCS(=O)(=O)c3cccc4nsnc34)CC2)cc1 | -23.9
12 | CCOC(=O)Cc1csc(NC(=O)c2ccc(S(=O)(=O)N(CCOC)CCOC)cc2)n1 | -1.25
13 | O=C1COc2ccc(C(=O)COC(=O)Cc3ccc(F)cc3)cc2N1 | -23.8
14 | COc1ccc(C(=O)C[n+]2ccc3c(c2)nc(-c2cc(OC)c(OC)cc2OC)n3C)cc1.[Br-] | 6.93
15 | CCCC(C)NC(=O)COC(=O)c1ccc(Cl)c(S(N)(=O)=O)c1 (stereo not drawn) | 8.02
16 | COc1cccc(-n2c(SCC(N)=O)nnc2-c2ccco2)c1 | 13.7
17 | CCN(CC(=O)NCc1cccs1)C(=O)CCc1c[nH]c2ccccc12 | -17.6
18 | COc1cccc(CNc2nc(SC)ncc2CO)c1 | 14.5
19 | O=C(CNC(=O)c1ccc(Br)cc1)NCCc1nc2ccccc2[nH]1 | -6.76
20 | CC(=O)n1nc2nc(C)cc(C)c2c1N | 13.9
21 | CCn1c(=Nc2ccc(N3CCOCC3)cc2)ccc2ccccc21 | -66.8
22 | Cc1cc2cc3c(cc2nc1SCc1ccccn1)OCCO3 | 5.43

Row | Structure (SMILES) | hERG current change (%, negative = inhibition) at 10uM [%]
23 | Oc1ccc(N=Nc2cccc(C(F)(F)F)c2)cc1C=Nc1ccc(N2CCOCC2)cc1 | 15.6
24 | Cc1ccc(-c2nc(N)sc2C)cc1 | -16.9
25 | C=C(c1ccccc1O)n1ccnc1 | 27.8
26 | Cc1oc(-c2cccc(Cl)c2)nc1CN1CCC(C(=O)NCCCN2CCCC2=O)CC1 | -38
27 | Cn1c(C(=O)O)ccc1S(=O)(=O)N(Cc1ccccc1)Cc1ccccc1 | 16.5
28 | CCOC(=O)c1c[nH]c2c(C)cc(C)cc2c1=O | -0.349
29 | NS(=O)(=O)c1ccc(CCNCC(=O)NC2CC2)cc1 | -64.1
30 | COCCCN(C(=S)Nc1cc(Cl)cc(Cl)c1)C(C)c1ccncc1 (stereo not drawn) | -70.6
31 | O=C(NCCc1nc2ccccc2[nH]1)/C(=C/c1ccco1)NC(=O)c1ccccc1Br | -64.9
32 | Cn1c(SCC(=O)c2ccccc2)nnc1-c1ccncc1 | -0.277
33 | CC1(c2ccccc2Cl)NC(=O)N(CC(=O)N2CCN(S(=O)(=O)c3ccccc3)CC2)C1=O (stereo not drawn) | 7.55
34 | O=C(Cn1nnc(-c2ccc(Cl)cc2)n1)N1CCN(C(=O)c2ccco2)CC1 | -65
35 | CC(c1ccco1)N(C(=O)c1ccc(S(=O)(=O)N2CCCCC2)cc1)c1ccccn1 (stereo not drawn) | -4.75
36 | Cc1ccc(C2=NNC(C(O)C(O)C(O)CO)S2)cc1 (stereo not drawn) | 11.6
37 | COc1cc(CN2CCCC(CO)(Cc3cccc(Cl)c3)C2)cc2c1OCO2 (stereo not drawn) | -68.1
38 | O=C(Cn1c(NCCO)nc2ccccc21)NCC(F)(F)F | 10.4
39 | COc1ccc(CCNC(=O)C(=O)NCC2CCCN2S(=O)(=O)c2cccs2)cc1 (stereo not drawn) | -32.9
40 | Cc1ccccc1N1C(=O)C(Oc2ccc(Cl)cc2)C1CNC(C)(C)C (stereo not drawn) | -39.5
41 | CCOc1ccc(Nc2ncnc(N)n2)cc1 | 10.3
42 | COc1ccc(-c2nc(CS(=O)CC(=O)NC3CCCCCC3)c(C)o2)cc1 (stereo not drawn) | 10.6
43 | OC(CN1CCOCC1)Cn1c2ccccc2c2ccccc21 (stereo not drawn) | 2.42
44 | COC(=O)c1cccc(NC(=O)CSc2nnc(COc3ccc(C#N)cc3)n2-c2ccccc2)c1 | -73.5

Row | Structure (SMILES) | hERG current change (%, negative = inhibition) at 10uM [%]
45 | CCOC(=O)c1ccccc1NC(=O)c1ccc(NS(C)(=O)=O)cc1 | -54.7
46 | COc1ccc(NC(=O)CCN2CCN(S(=O)(=O)c3ccc(Cl)cc3)CC2)cc1 | -27.1
47 | O=C(C1CCCN(S(=O)(=O)c2ccc(Br)cc2)C1)N1CCN(Cc2ccccc2)CC1 (stereo not drawn) | -55.1
48 | O=[N+]([O-])c1cc(Cl)ccc1N1CCCC1 | 5.05
49 | CSCCOC(=O)c1[nH]c2c(c1C)C(=O)CC(c1ccco1)C2 (stereo not drawn) | -1.18
50 | Cc1ccc(C(=O)Nc2ccc(C)c(S(=O)(=O)N3CCOCC3)c2)c(C)c1 | -51
51 | Cc1cccc(CCNCc2cc3ccc(C)cc3[nH]c2=O)c1 | -77.3
52 | CSc1ccc(C(C(C(=O)c2cccs2)N2CCOCC2)N2CCOCC2)cc1 (stereo not drawn) | -3.73
53 | O=C(COc1ccc(Cl)cc1)NCCCNC(=O)c1cnccn1 | -10.2
54 | O=C(NCc1ccco1)C1CCN(Cc2ccc(F)cc2)CC1.O=C(O)C(=O)O | -15.4
55 | Cl.O=[N+]([O-])c1ccc(N2CCCNCC2)c2ncccc12 | -64.8
56 | C=CCn1c(O)c(C(CC)=NCc2cc(OC)cc(OC)c2)c(=O)[nH]c1=O | -59
57 | CN1CCc2nc(NC(=O)COc3ccc(C#N)cc3)sc2C1 | -7.85
58 | Cc1ccc(NC(=O)N2CCC(NC(=O)C(C)(C)C)CC2)cc1 | 10.1
59 | O=C(COC(=O)c1ccc(Br)o1)NCc1cccs1 | -4.11
60 | COc1ccc(CNC(=O)C2CC(=O)N(C3CCCCC3)C2)cc1 (stereo not drawn) | 13.7
61 | O=C(NCCC1=CCCCC1)c1cc(COc2ccc(F)cc2Cl)on1 | 10.4
62 | O=C(OCC(=O)N1CCN(C(=O)c2ccco2)CC1)c1ccccc1OCc1ccccc1 | -43.3
63 | O=C(Nc1ccc(-n2ccnc2P(=O)(O)c2ccccc2)cc1)c1ccccc1Br | -14.9
64 | COc1ccc(C(=O)Nc2ccc(N3CCCCC3)cc2)cc1Br | -8.48
65 | COc1cc(NC(=O)CN2CCN(S(=O)(=O)c3ccc(C(C)C)cc3)CC2)cc(OC)c1 | -11.5
66 | COc1ccc(NS(=O)(=O)c2cccc(C(=O)NCc3ccccc3CN3CCCC3)c2)cc1 | -64.4

Row | Structure (SMILES) | hERG current change (%, negative = inhibition) at 10uM [%]
67 | CC(C)CC1c2[nH]c3ccccc3c2CCN1C(=O)CCC(=O)N(C)C (stereo not drawn) | 3.88
68 | O=C(CN1CCN(Cc2ccccc2)CC1)c1ccccc1 | 1.35
69 | O=C1CCCN1CCCNS(=O)(=O)c1ccc(F)cc1F | 8.77
70 | CC(=O)c1ccc(NC(=S)N2CCN(C(=S)Nc3ccc(C(C)=O)cc3)C(C)C2)cc1 (stereo not drawn) | 20.6
71 | COc1cc(CNC2CCCCCCC2)c(Br)cc1OCCO.Cl | 7
72 | CC(=O)Nc1sc(-c2ccccc2)nc1-c1ccccc1 | 14
73 | CCN(CC)S(=O)(=O)c1ccc(Cl)c(C(=O)NCc2ccccc2Cl)c1 | -24.7
74 | N#Cc1c(N)n(-c2ccc(O)cc2)c2nc3ccccc3nc12 | 8.96
75 | CCOc1cccc(CNc2ccc(O)cc2)c1OCc1ccc(Cl)cc1 | 10.3
76 | O=C(COC(=O)CNC(=O)c1cccc([N+](=O)[O-])c1)Nc1cccc(S(=O)(=O)N2CCCCC2)c1 | -30.8
77 | Cc1ccc(NC(=O)CN(C)C(=O)c2cccc(S(=O)(=O)N3CCc4ccccc43)c2)cc1 | -15.6
78 | COc1cccc(-c2cc(C(F)(F)F)nc(-n3ccc([N+](=O)[O-])n3)n2)c1 | -6.33
79 | Cc1ccc(N2CCN(C(=O)c3ccccc3F)CC2)c(C)c1 | -8.81
80 | COc1ccc(/C=C2\SC(=S)N(Cc3cccnc3)C2=O)cc1C | -3.04
81 | O=C1CC(=O)N(c2ccccc2)C(=O)N1c1ccccc1 | 2.76
82 | NC(=O)CC(NC(=O)c1cccc(Br)c1)c1ccc(NCC2CC2)c([N+](=O)[O-])c1 (stereo not drawn) | -65.4
83 | O=[N+]([O-])c1ccc(Sc2nccn2Cc2ccccc2)c([N+](=O)[O-])c1 | -57.9
84 | O=C(COc1cc2oc(=O)c3c(c2cc1Cl)CCC3)NCC1CCC(C(=O)O)CC1 (stereo not drawn) | 5.36
85 | Cc1ccc(-c2[nH]nc3c2C(c2cccnc2)C(C#N)=C(N)O3)cc1 (stereo not drawn) | -7.46
86 | COc1ccc(C(OCC(O)CNC(C)c2ccccc2)c2ccc(OC)cc2)cc1 (stereo not drawn) | -52.4
87 | CCCCN1C(Nc2ccccc2)=NC[C@@H]1CC(C)C | -34.5
